Most compounds without a hit are left out; they make up all but 3% or so of the library.
MITF TRPM1 HTS – activators of MITF-driven TRPM1 promoter reporter, primary screen, cell-based, SK-MEL-5, luciferase, single point. SK-MEL-5 TRPM1-promoter luciferase, 24 h; % of positive control, neutral wells = 0. activation, % at 12.5 µM. actives 0.75% (n = 300,000);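 active = mean activation of at least 80% with every replicate also reaching 80%; inconclusive = mean reaches 80% but some replicate falls short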;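 also: 0% = neutral control wells and 100% = parthenolide positive control wells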
EBV LMP1 NFkB – EBV LMP1-driven NF-kappaB luciferase reporter inhibitors, primary screen, cell-based, luminescence, single point; LMP1-induced NF-kappaB luciferase reporter cells; inhibition, % at 12.5 µM; actives 0.69% (n = 350,000); in the data active = inhibition above about 41%; inconclusive = no clear call, values can overlap the other calls;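 also: 0% = neutral control wells and 100% = reference inhibitor control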
LGR2 inh – inhibitors of bursicon-induced LGR2 CRE-luciferase signal, primary screen, cell-based, HEK293, CRE-luciferase reporter, bursicon stimulation; bursicon-stimulated, 4 h; inhibition, % at 9.99 µM; actives 0.35% (n = 380,000); AID 720647, 2013;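 active = drop in luminescence signal, shown as inhibition above about 50% in the replicate tests, limit read from the data, passing the limit was not always enough; inconclusive = probably only some replicates passing the limit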;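 also: agonist challenge used bursicon conditioned medium at about half maximal strength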
MITF TRPM1 inh – inhibitors of MITF-dependent TRPM1 promoter reporter, primary screen, cell-based, SK-MEL-5, single point, luciferase. SK-MEL-5 TRPM1 promoter luciferase, 24 h. actives 0.83% (n = 330,000). inhibition, % at 12.5 µM. AID 488899, 2010;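 active = mean inhibition across replicates of 60% or more, whatever share of single replicates reaches that level; inconclusive = some that reach 60%, reason not given; inactive = mean inhibition across replicates below 60%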
TWEAK-Fn14 inh – inhibitors of TWEAK-Fn14 signaling, primary screen, luciferase reporter cells, uHTS; AID 1159606, 2016; TWEAK-stimulated Fn14 reporter cells, luciferase luminescence, 8 h; actives 2% (n = 360,000); inhibition, % at 10 µM; in the data active = inhibition above about 50%
TROY NFkB inh – inhibitors of TROY-driven NF-kB signaling, primary screen, Q293 LMP1-TROYcd cells, NF-kB luciferase, uHTS | Q293 LMP1-TROYcd NF-kB luciferase reporter, 4 h | inhibition, % at 10 µM | actives 0.98% (n = 360,000);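 active = compounds whose plate-normalised and pattern-corrected inhibition of the luciferase reporter signal at the single screening dose is 50% or more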
Starred values were filed as active, the others as inactive; ? = inconclusive; . = no result shown; ! = repeats disagree.

SMILES	MITF TRPM1 HTS	EBV LMP1 NFkB	LGR2 inh	MITF TRPM1 inh	TWEAK-Fn14 inh	TROY NFkB inh
CCCC(=O)NC(c1cccs1)c1cc([N+](=O)[O-])c2cccnc2c1O (stereo not given)	-5.4	2.2	37.2	5.0	11.4	-0.2
COc1cccc(-c2nnc(-c3ccco3)o2)c1	16.6	-9.7	-22.0	-17.2	16.9	-44.6
CN=C1S/C(=C\c2cc(C)n(-c3ccccc3F)c2C)C(=O)N1C	16.2	0.7	34.8	-14.6	82.0*	79.7*
CCCNC(=O)Nc1ccc2c(c1)C(=O)N(C)C[C@@H](OC)[C@H](C)CN(Cc1cccnc1)[C@@H](C)CO2	.	.	9.1	.	.	.
O=C(/C=C/c1nc2ccccc2s1)N1CCCCCC1	100.4*	-8.6	-50.5	-91.3	-20.0	-33.2
CCOC(=O)c1cc([N+](=O)[O-])sc1NC(=O)c1ccc(S(=O)(=O)N2CC3(C)CC2CC(C)(C)C3)cc1 (stereo not given)	-76.5	46.1*	.	75.5*	10.2	12.6
COc1ccc2c3c([nH]c2c1)[C@@H](CO)N(C(=O)C1CCC1)CC31CN(C(=O)c2ccccn2)C1	.	.	1.2	.	.	.
S=c1sc2c(N3CCN(Cc4ccccc4)CC3)ncnc2n1-c1ccccc1	-1.4	4.9	.	1.7	58.2*	55.9*
Cn1c(N/N=C/c2cccs2)cc(=O)n(C)c1=O	-25.9	-6.3	-86.3	25.6	20.7	-19.8
O=C(O)c1cccnc1	9.8	84.7*	2.0	-8.5	-27.6	2.4
CCCCc1nnc(NC(=O)CC(=O)Nc2ccccc2C(=O)O)s1	-1.7	4.6	.	2.2	39.0	.
COc1ccccc1CNC(=O)C[C@@H]1CC[C@@H](NC(=O)CN(C)C)[C@H](CO)O1	.	.	-19.4	.	.	.
O=C(CN1CCOCC1)NCC[C@@H]1CC[C@@H](NC(=O)c2ccc3c(c2)OCO3)[C@@H](CO)O1	.	.	-13.3	.	.	.
CO[C@H]1CN(C)C(=O)c2ccc(NC(=O)Nc3ccccc3)cc2OC[C@H](C)NC[C@H]1C	.	.	-2.6	.	.	.
C/C=C/c1ccc(OCCCCOc2ccc(OC)cc2)c(OC)c1	3.1	-2.1	5.9	0.4	-13.6	-0.7
CCNC(=O)Nc1ccc2c(c1)C(=O)N(C)[C@@H]1CC[C@H](CC(=O)NCc3ccc(F)cc3)O[C@H]1CO2	.	.	-0.1	.	.	.
O=C(c1cccc(N2CCCC2=O)c1)N1CCN(c2ccccc2)CC1	1.7	-0.9	.	1.3	46.0	76.5*
CCCOC(=O)c1ccc(NC(=O)/C=C/c2cccs2)cc1	52.5	-2.6	-42.0	-44.1	31.8	56.0*
CNc1nc(Cl)nc2ncn(C)c12	-9.2	6.4	9.1	9.4	4.4	-2.7
N#CC(c1ccc(Cl)cc1)c1ccc2c(C(F)(F)F)cc(C(F)(F)F)nc2n1 (stereo not given)	-78.1	52.3*	.	78.7*	65.1*	79.1*
COc1ccc(NC(=O)Nc2ccc3c(c2)CC(=O)N([C@H](C)CO)C[C@@H](C)[C@H](CN(C)C(=O)NC(C)C)O3)cc1	.	.	8.1	.	.	.
CS(=O)(=O)c1ncc(Cl)c(C(=O)Nc2ccc3ccccc3c2)n1	-102.9	26.7	.	103.7*	81.8*	64.9*
COc1cc(NC(=O)c2ccno2)cc(C(=O)Nc2cccc(C(F)(F)F)c2)c1	-1.9	9.1	.	2.0	-5.3	-6.5
CCc1ccc(CNC(=O)C2CCCN(c3nnc(C)c4c(C)n(-c5ccccc5)nc34)C2)cc1 (stereo not given)	-65.4	17.1	0.7	66.3*	18.9	34.9
COc1ccc2[nH]c3c(C)c4ccncc4c(C)c3c2c1	-95.7	-11.2	.	95.3*	54.3*	45.5
SMILES	MITF TRPM1 HTS	EBV LMP1 NFkB	LGR2 inh	MITF TRPM1 inh	TWEAK-Fn14 inh	TROY NFkB inh
Cc1noc(C)c1NC(=O)Nc1ccc2c(c1)CC(=O)N([C@H](C)CO)C[C@H](C)[C@H](CN(C)C(=O)Nc1ccc(F)cc1)O2	.	.	5.7	.	.	.
O=C1C(=Cc2cn(-c3ccccc3)nc2-c2ccc(OCc3ccc(Cl)cc3)cc2)SC(=S)N1CCS(=O)(=O)O	.	.	12.4	.	62.1*	17.7
Cc1cc(NC(=O)/C=C/c2ccc(F)cc2)n(-c2nc3ccccc3[nH]2)n1	30.9	-3.3	4.8	-27.0	-38.7	-55.5
COc1ccccc1NC(=O)Nc1nc(CC(=O)N2CCN(c3ccc(F)cc3)CC2)cs1	3.1	-1.7	9.3	-2.2	50.9*	39.9
CC(C)c1cc(C(=O)NNC(=S)NC2CCCCC2)cs1	15.0	-11.6	-50.9	-17.6	50.3*	48.9
O=C(O)c1cn2c3c(ccc(Cl)c3c1=O)OCC2	.	51.5*	-6.9	-2.3	-6.0	13.0
O=C(C[C@@H]1C=C[C@H](NC(=O)c2cccnc2)[C@H](CO)O1)NCCN1CCCCC1	.	.	22.8	.	.	.
CCCCCN=Cc1c(C)[nH]n(-c2nc3ccccc3s2)c1=O	.	51.4*	59.7*	19.7	86.7*	38.8
CC(C)c1nnc(NC(=O)CS(=O)(=O)Cc2ccccc2)s1	-4.8	-6.0	-0.5	5.6	16.5	-8.8
Cc1ccccc1Cn1nnc(C(=O)Nc2ccc3c(c2)OCCO3)c1N	91.4*	-52.6	-88.0	-84.7	-0.5	-35.2
CC1(C)CC2CC(C)(CN2S(=O)(=O)c2ccc(C(=O)Nc3ccc(S(=O)(=O)N4CCOCC4)cc3)cc2)C1 (stereo not given)	-12.9	-5.0	11.4	12.3	42.2	31.6
Cc1cc(NC(=O)c2ccccc2F)n(-c2nc3ccccc3[nH]2)n1	19.3	-0.7	.	-18.6	15.0	-10.7
COc1cc2ccccc2cc1C(=O)NC1CCC(C)CC1 (stereo not given)	118.1*	-37.8	-72.2	-117.9	-28.7	-42.1
CCc1nc(Nc2cccc(O)c2)c2oc3ccccc3c2n1	9.1	-9.7	.	-7.2	70.0*	75.7*
N#Cc1cn(-c2ccccc2)nc1-c1ccc2c(c1)OCCO2	123.0*	-23.2	.	-115.3	-13.1	-44.2
Cc1cccc(CNc2ncnc3ccc(-c4ccoc4)cc23)c1	-0.6	74.8*	29.4	1.1	94.3*	54.8*
COc1ccc(-c2cc3c(=O)n(CC(=O)NCCCN4CCC(N5CCCCC5)CC4)nc(C)n3n2)cc1	-71.2	-2.0	13.4	71.8*	-17.7	-4.4
CCOC(=O)CSC1=NC(=O)/C(=C/c2ccc(OC)cc2)S1	-82.1	-17.4	.	81.7*	-8.2	-74.5
C[C@H](NC(=O)[C@@H]1N[C@@H]2c3ccc(-c4ccc(C(=O)N(C)C)cc4)c(=O)n3C[C@@H]2[C@H]1CO)c1ccccc1	.	.	2.4	.	.	.
NS(=O)(=O)c1ccc(N/N=C/c2cn(-c3ccccc3)nc2-c2ccccc2)c([N+](=O)[O-])c1	-75.6	-16.9	-21.4	76.9*	-21.0	32.2
CN(C)C(=O)C[C@H]1C=C[C@H](NC(=O)NC2CCCCC2)[C@@H](CO)O1	.	.	-2.2	.	.	.
CC1CCC(NC(=O)c2ccc3c(c2)OCO3)CC1 (stereo not given)	1.5	17.1	12.4	-1.4	54.1*	0.2
O=C1Nc2cc(C(=O)NCCN3CCCCCC3)ccc2S/C1=C\c1ccccc1	-94.7	0.1	-3.3	96.0*	3.3	-17.2
CC1Cc2ccccc2N1S(=O)(=O)c1cccc(C(=O)NCCCO)c1 (stereo not given)	2.0	3.3	.	-4.7	-1.0	.
CCn1c(C)cc(C(=O)CSc2nnnn2C2CCCC2)c1C	105.1*	8.9	-6.5	-105.1	9.6	-21.2
Cc1ccc(NC(=O)C(=O)Nc2ccccn2)cc1	-4.4	56.1*	92.9*	2.6	85.7*	57.2*

Bioassay records as filed in PubChem.
